For 39 molecules, outcome and AC50 results are on record in PubChem BioAssay (EPA / NIEHS).

Active and inactive are the calls of the source. The calls were made as follows: active = hit-call score of the fitted dose curve at least 0.9, where 1 is the maximum; inactive = score below 0.9.

As a reminder, the AC50 is the concentration at which the activity in the assay is half-maximal.

One assay is described as follows: ATG_NF_kB_CIS: Attagene CIS-FACTORIAL HepG2 Assay for human Nuclear Factor Kappa B (NF-kB) (AID 2282991). The conditions noted are these: HepG2 Attagene cis-factorial NF-kB reporter mRNA; actives raise or lower the signal. The procedure, abridged: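 Multiplexed cis-reporter assay in transiently transfected HepG2. 24 h treatment; RNA isolated, RT-PCR, labelled fragments resolved by CE. DMSO baseline.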
On to `O=S(=O)(c1ccc(O)cc1)c1ccc(O)cc1`, for which the call was inactive.
With `CCOc1ccc(C(C)(C)COCc2cccc(Oc3ccccc3)c2)cc1`, the call was inactive.
Still for that read-out and setting: the result for `c1ccc(OP(Oc2ccccc2)Oc2ccccc2)cc1` reads “inactive”; that for `ClC(Cl)c1ccccc1`, “inactive”.
Same read-out and setting: the result for `Nc1ccc([N+](=O)[O-])cc1Cl` reads “inactive”; that for `C=C(C)C(=O)OCC1CO1` (configuration not stated), “inactive”.

A further assay can be described thus: ATG_NRF2_ARE_CIS: Attagene CIS-FACTORIAL HepG2 Assay for human Nuclear Factor Erythroid 2 Related Factor 2 (NFR2) response to Antioxidant Response Elements (ARE) (AID 2282992).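 As to AC50: reporter mRNA level measured by RT-PCR and capillary electrophoresis fluorescence.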 To be noted: HepG2 Attagene ARE/NRF2 reporter, transcription factor activity; actives raise or lower the signal. Put shortly:
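Readout: reporter mRNA quantified by RT-PCR plus FAM-labelled primer extension, HpaI digestion and capillary electrophoresis, 24 h after dosing transfected HepG2 cells. Gain or loss of signal is fitted bidirectionally against DMSO baseline.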
In the case of `CCOP(=S)(Oc1ccc([N+](=O)[O-])cc1)c1ccccc1` (configuration not stated), the AC50 was 7.75 µM (active).
As for `COP(=O)(O)OC`, the molecule was classed as inactive.
Same read-out and setting: the entry for `N#Cc1ccc(O)cc1` is “inactive”.
Turning to `C=CC(=O)OCC(F)(F)C(F)F`, the AC50 is 50.3 µM (active).
On to `O=C(O)C(F)(OC(F)(F)C(F)(F)C(F)(F)F)C(F)(F)F` (configuration not stated), for which the outcome was inactive.
As for `O=P(OCC(Br)CBr)(OCC(Br)CBr)OCC(Br)CBr` (configuration not stated), the AC50 was 23.4 µM (active).
As for `CC(O)C#N` (configuration not stated), the outcome was inactive.
The same measure, in the same setting: the entry for `O=NN1CCCC1` is “inactive”.
For `N#Cc1cc([N+](=O)[O-])ccc1N`, the AC50 is 27.2 µM (active).
The same measure, in the same setting: the figure for `Cc1cc(C)c(C(=O)P(=O)(c2ccccc2)c2ccccc2)c(C)c1` is 4.78 µM (active); for `O=c1ssc(Cl)c1Cl` it is 1.08 µM (active).
In the case of `CCOC(=O)c1ccccc1C(=O)OCC`, the call was inactive.
As to `CCOP(=S)(OCC)SCSc1ccc(Cl)cc1`, the AC50 was 29.6 µM (active).
Same read-out and setting: the figure for `OCC(F)(F)OC(F)(F)C(F)(F)OC(F)(F)C(F)(F)OC(F)(F)CO` is 33.2 µM (active).
Turning to `COC(N)=O`, the molecule was called inactive.
Still for that read-out and setting: the entry for `COP(N)(=S)OC` is “inactive”; for `FC(F)(F)C(F)(C(F)(F)F)C(F)(F)C(F)(F)CC1CO1` (configuration not stated) it is “inactive”; for `C/C(=N\NC(=O)Nc1cc(F)cc(F)c1)c1ncccc1C(=O)O` it is “inactive”.
Same read-out and setting: the result for `COCCOCCO` reads “inactive”.
On to `O=C(CBr)OCc1ccccc1`, for which the AC50 was 67.8 µM (active).
On the same count and under the same terms, the figure for `Clc1ccc(Oc2ccccc2)cc1` is 177 µM (active).
Consider `CCCCOCC1CO1` (configuration not stated), for which the outcome was inactive.
Still for that read-out and setting: the result for `OCC1CO1` (configuration not stated) reads “inactive”; that for `CCCCC(CC)COC(=O)c1c(Br)c(Br)c(Br)c(Br)c1C(=O)OCC(CC)CCCC` (configuration not stated), “inactive”.
Regarding `Oc1ccc(I)cc1`, the concentration at half-maximal activity (AC50) was 67.3 µM (active).
Turning to `NNC(N)=S`, the molecule was called inactive.
On the same count and under the same terms, the entry for `ClC(Cl)(Cl)c1ccccc1` is “inactive”; for `CC(C)CBr` it is “inactive”.
As to `CC1=C(C(=O)Nc2ccccc2)S(=O)(=O)CCO1`, the AC50 is 2.92 µM (active).
On the same count and under the same terms, the result for `C=CC(=O)OCC(CC)(COC(=O)C=C)COC(=O)C=C` reads 1.65 µM (active).
Turning to `O=S(=O)(c1ccc(O)cc1)c1ccc(O)cc1`, the outcome was inactive.
As to `CCOc1ccc(C(C)(C)COCc2cccc(Oc3ccccc3)c2)cc1`, the molecule was called inactive.
`CCOS(=O)(=O)OCC`: the call was inactive.
The same measure, in the same setting: the result for `c1ccc(OP(Oc2ccccc2)Oc2ccccc2)cc1` reads “inactive”; that for `ClC(Cl)c1ccccc1`, “inactive”.
Still for that read-out and setting: the entry for `Nc1ccc([N+](=O)[O-])cc1Cl` is “inactive”.
On to `C=C(C)C(=O)OCC1CO1` (configuration not stated), for which the half-maximal activity concentration (AC50) is 42.9 µM (active).

Another assay can be described thus: ATG_Oct_MLP_CIS: Attagene CIS-FACTORIAL HepG2 Assay for human Octamer-Binding Transcription Factor (Oct) (AID 2282993). The conditions noted are these: HepG2 Attagene cis-factorial Oct reporter, mRNA; actives raise or lower the signal. The procedure, abridged:
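After 24 h compound exposure, transfected HepG2 cells were lysed for total RNA; reporter-specific cDNA was PCR-amplified, fluorescently labelled and sized by capillary electrophoresis. Bidirectional curve fitting used DMSO as baseline.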
As to `CCOP(=S)(Oc1ccc([N+](=O)[O-])cc1)c1ccccc1` (configuration not stated), the molecule was classed as inactive.
On the same count and under the same terms, the result for `COP(=O)(O)OC` reads “inactive”.
Same read-out and setting: the entry for `N#Cc1ccc(O)cc1` is “inactive”; for `C=CC(=O)OCC(F)(F)C(F)F` it is “inactive”; for `O=C(O)C(F)(OC(F)(F)C(F)(F)C(F)(F)F)C(F)(F)F` (configuration not stated) it is “inactive”.
Same read-out and setting: the entry for `O=P(OCC(Br)CBr)(OCC(Br)CBr)OCC(Br)CBr` (configuration not stated) is “inactive”; for `CC(O)C#N` (configuration not stated) it is “inactive”.
In the case of `O=NN1CCCC1`, the result was inactive.
Same read-out and setting: the result for `N#Cc1cc([N+](=O)[O-])ccc1N` reads “inactive”; that for `Cc1cc(C)c(C(=O)P(=O)(c2ccccc2)c2ccccc2)c(C)c1`, “inactive”.
As to `O=c1ssc(Cl)c1Cl`, the concentration at half-maximal activity (AC50) is 51.6 µM (active).
Take `CCOC(=O)c1ccccc1C(=O)OCC`: the call was inactive.
On the same count and under the same terms, the entry for `CCOP(=S)(OCC)SCSc1ccc(Cl)cc1` is “inactive”.
Same read-out and setting: the entry for `OCC(F)(F)OC(F)(F)C(F)(F)OC(F)(F)C(F)(F)OC(F)(F)CO` is “inactive”; for `COC(N)=O` it is “inactive”.
Still for that read-out and setting: the result for `COP(N)(=S)OC` reads “inactive”.
`CC(C)(C)c1ccc(O)cc1`: the half-maximal activity concentration (AC50) was 166 µM (active).
For `FC(F)(F)C(F)(C(F)(F)F)C(F)(F)C(F)(F)CC1CO1` (configuration not stated), the molecule was called inactive.
Still for that read-out and setting: the result for `C/C(=N\NC(=O)Nc1cc(F)cc(F)c1)c1ncccc1C(=O)O` reads “inactive”; that for `COCCOCCO`, “inactive”.
The same measure, in the same setting: the result for `O=C(CBr)OCc1ccccc1` reads “inactive”; that for `Clc1ccc(Oc2ccccc2)cc1`, “inactive”.
Same read-out and setting: the result for `CCCCOCC1CO1` (configuration not stated) reads “inactive”.
Turning to `OCC1CO1` (configuration not stated), the result was inactive.
Still for that read-out and setting: the result for `CCCCC(CC)COC(=O)c1c(Br)c(Br)c(Br)c(Br)c1C(=O)OCC(CC)CCCC` (configuration not stated) reads “inactive”; that for `Oc1ccc(I)cc1`, “inactive”.
The same measure, in the same setting: the entry for `NNC(N)=S` is “inactive”.
Still for that read-out and setting: the entry for `ClC(Cl)(Cl)c1ccccc1` is “inactive”.
Turning to `CC(C)CBr`, the result was inactive.
Same read-out and setting: the entry for `CC1=C(C(=O)Nc2ccccc2)S(=O)(=O)CCO1` is “inactive”.
On to `C=CC(=O)OCC(CC)(COC(=O)C=C)COC(=O)C=C`, for which the AC50 is 25.5 µM (active).
In the case of `O=S(=O)(c1ccc(O)cc1)c1ccc(O)cc1`, the call was inactive.
Same read-out and setting: the result for `CCOc1ccc(C(C)(C)COCc2cccc(Oc3ccccc3)c2)cc1` reads “inactive”; that for `CCOS(=O)(=O)OCC`, “inactive”; that for `c1ccc(OP(Oc2ccccc2)Oc2ccccc2)cc1`, “inactive”.
The same measure, in the same setting: the result for `ClC(Cl)c1ccccc1` reads “inactive”; that for `Nc1ccc([N+](=O)[O-])cc1Cl`, “inactive”; that for `C=C(C)C(=O)OCC1CO1` (configuration not stated), “inactive”.
In the case of `Cc1ccc(O)cc1C`, the result was inactive.
